Whole data set: some 68,000 sequences, median “fluorescence intensity (a.u.)” near 9,100, cut for the highest 2% near 16,000. Only a selection was taken, and the highest values are over-represented in it overall.

In this assay the target is OsWRKY34 (Oryza sativa, UniProt Q0JBA9 1-250). Description: protein-binding microarray (RPBM); PBS, 2% BSA, 51.3 ng/ul salmon testes DNA, 50 uM zinc acetate, 200 nM TF, 25 C, 1 h; high values mean tight binding. The note with it: protein: recombinant; tags: N-terminal polyhistidine and DsRed monomer fusion (pET32a); label: CyDye5-dUTP incorporated in the synthesized complementary strand; 3' TTTTT single-stranded linker to array surface; dsDNA, one strand shown. In short, it runs like this: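 A custom Agilent array was converted to double-stranded form by primer extension with Cy5-dUTP and blocked with 2% BSA. Protein at 200 nM in PBS with 2% BSA, salmon testes DNA and 50 µM zinc acetate was applied for 1 h at 25 °C, followed by washing. The proteins were polyhistidine–DsRed N-terminal fusions of transcription factors, expressed in E. coli BL21-CodonPlus and Ni–NTA-purified. The binding signal is per-feature fluorescence intensity (arbitrary units) from an Axon 4000B scanner.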
Sequence of OsWRKY34 (Q0JBA9 entry or part of it): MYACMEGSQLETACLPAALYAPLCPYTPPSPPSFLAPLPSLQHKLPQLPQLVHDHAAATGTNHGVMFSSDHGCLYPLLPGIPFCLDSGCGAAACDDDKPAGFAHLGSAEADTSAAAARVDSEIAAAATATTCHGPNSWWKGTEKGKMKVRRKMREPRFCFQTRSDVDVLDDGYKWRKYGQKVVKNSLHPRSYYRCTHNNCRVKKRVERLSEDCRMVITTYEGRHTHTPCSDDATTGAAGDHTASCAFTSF
Turning to “AACCCTCGCTTTCTTTGATAATCATTCCTAACTGCCTGGTCGGAGTCACCTAGTGCAG”, the binding signal is 8170 fluorescence intensity (a.u.).
For the sequence “GGAGTGTGGCGGAGCGGGAGTTCGCGGGCGGACGGCGGGGCGGAGTCACCTAGTGCAG”, the binding signal is 11700 fluorescence intensity (a.u.).
Turning to “TCAATCAACGGCTACTTGTATGTAATCTCCACGCATTCCACGGAGTCACCTAGTGCAG”, the binding signal was 8630 fluorescence intensity (a.u.).
Turning to “TCGCAAGAGTTGTTGAAAGTTGACCAGCATATTGAGGCCCCGGAGTCACCTAGTGCAG”, the binding signal was 8130 fluorescence intensity (a.u.).
As for “ACTTTGTCCACCCATTTTGTGTTGTCTCGTTGTTTCTATTCGGAGTCACCTAGTGCAG”, the binding signal is 17000 fluorescence intensity (a.u.).
Take “TTTGTTTCTTGTTCTAGAGGGTTTCCTAAGGTGTTTAGGACGGAGTCACCTAGTGCAG”: the binding signal was 9940 fluorescence intensity (a.u.).
As for “CGATTTCGACCAATCTAGCCGCTATGTGCACTCCTTTTCCCGGAGTCACCTAGTGCAG”, the binding signal was 12100 fluorescence intensity (a.u.).
In the case of “GACACGGAAAATCATGGTTTGACTTTTTTTTTTGGGACGGCGGAGTCACCTAGTGCAG”, the binding signal was 19400 fluorescence intensity (a.u.).
As for “TGCAAGCTCCGCCGTTTGTGTGTAATGGGGTTTCCCAAATCGGAGTCACCTAGTGCAG”, the binding signal was 8230 fluorescence intensity (a.u.).
As for “TCTTCTTCCATGGTCTTTTCTAGATAAGGCTCTCTAATGTCGGAGTCACCTAGTGCAG”, the binding signal was 8620 fluorescence intensity (a.u.).
Take “AGGGGAGAGGAGGGGAGGCGGCGCGGCGGCGAGGAGGGGACGGAGTCACCTAGTGCAG”: the binding signal is 10200 fluorescence intensity (a.u.).
As to “CTCTCTCCAATCTCCATCTCTCTGTCTGATTTGTAATCTTCGGAGTCACCTAGTGCAG”, the binding signal was 16500 fluorescence intensity (a.u.).
Turning to “CGATTGCCATTGTTCGTGTGTTTTTTCTTGTCTCTTTCCGCGGAGTCACCTAGTGCAG”, the binding signal is 11000 fluorescence intensity (a.u.).
Take “AAGTTTAATTTGTTATTTTTATTTTTATACGTCATCTTTTCGGAGTCACCTAGTGCAG”: the binding signal is 9760 fluorescence intensity (a.u.).
With “GATCGTGGAATTAATTCCACCTTAGTTGTTATGGGCGGGTCGGAGTCACCTAGTGCAG”, the binding signal was 11400 fluorescence intensity (a.u.).
With “TTCTTAACATGTTCGCATATGAAAATAGACTTATTTTTTACGGAGTCACCTAGTGCAG”, the binding signal is 8130 fluorescence intensity (a.u.).
With “ACCTACCACCACCTTACCCTCTCGCTGACATCCCGGCCCCCGGAGTCACCTAGTGCAG”, the binding signal is 12000 fluorescence intensity (a.u.).
For the sequence “GCGGCCAGGCCACCTCCAGCTCTTTTCACTCCTGGCTAACCGGAGTCACCTAGTGCAG”, the binding signal is 9500 fluorescence intensity (a.u.).
Turning to “CTATCAATTCGCTCTATTATGTCGCTCAATTCTCTCTCGCCGGAGTCACCTAGTGCAG”, the binding signal was 8650 fluorescence intensity (a.u.).
With “CTCCATCTCGCATCTTCTCTTTCTCTTTCTCTTTCTCTTTCGGAGTCACCTAGTGCAG”, the binding signal was 13300 fluorescence intensity (a.u.).
As for “TGTGGTGGCGAGCGGCACGGAGGCGGGGCGGTGGAGGGAGCGGAGTCACCTAGTGCAG”, the binding signal is 9670 fluorescence intensity (a.u.).
Take “TTTCGGTTTTGCTACTTCACATGCGCATATTTTTGGAGGGCGGAGTCACCTAGTGCAG”: the binding signal was 9330 fluorescence intensity (a.u.).
With “TGTCGGTGTCGGTGGGCGGGGATTCGCGGTAGTGGTGGAACGGAGTCACCTAGTGCAG”, the binding signal was 19700 fluorescence intensity (a.u.).
Turning to “ATGTAAGTCATTCTAGCATTTTTTACATTCATATTGATGTCGGAGTCACCTAGTGCAG”, the binding signal is 9380 fluorescence intensity (a.u.).
Turning to “GTCTTCTCTGTTCTTCTTCAGATGGCGAAAGCTCTCACCACGGAGTCACCTAGTGCAG”, the binding signal is 10400 fluorescence intensity (a.u.).
As for “CGTCGGTAGGGAGGAGGAGGAGGAGGAGGTGGTGGTGGTGCGGAGTCACCTAGTGCAG”, the figure is 12000 fluorescence intensity (a.u.).
Take “ACTACATCCGCGCACCTGCTTTGCTCGTCGACGATTATAACGGAGTCACCTAGTGCAG”: the binding signal was 12900 fluorescence intensity (a.u.).
The result for “TGACTTTTTCTCACATGTTTGACCATTCGTCTTATTCAAACGGAGTCACCTAGTGCAG” reads 10900 ± 914 fluorescence intensity (a.u.); that for “CGACGCGCCATCGCCTCGCCTCTCACCTACTGCCTCGTCCCGGAGTCACCTAGTGCAG”, 8820 fluorescence intensity (a.u.).
In the case of “AATATTTTTTTTCTCAATCATTTCTTATCATTATTATTATCGGAGTCACCTAGTGCAG”, the binding signal is 8280 fluorescence intensity (a.u.).
For “GTTTCCATTTCTGTTATTTTTTATTTCAAATTTCATTCTTCGGAGTCACCTAGTGCAG”, the binding signal was 11800 fluorescence intensity (a.u.).
As for “ACCCCACCTGTCAGACAACCCCACCGCCGCTTCGCTTCACCGGAGTCACCTAGTGCAG”, the figure is 17300 fluorescence intensity (a.u.).
Take “ACTTTTAAACCCATGTTTTACCATTCATCTTAATAAAAAACGGAGTCACCTAGTGCAG”: the binding signal was 8840 fluorescence intensity (a.u.).
The result for “GGGAGGGGTGCGGCGCGGTGGCGCTGGAGCGGAGGAGCGTCGGAGTCACCTAGTGCAG” reads 9990 fluorescence intensity (a.u.); that for “TCCCTAAAATTTTTCACCCTTTCACATTAAACGTTTAACACGGAGTCACCTAGTGCAG”, 11400 fluorescence intensity (a.u.).
For the sequence “GCACAGTGGGAGGCCCGCGTTCTTTTTTTTTCGCCGGTTTCGGAGTCACCTAGTGCAG”, the binding signal is 10000 fluorescence intensity (a.u.).
For “CTTGGCTTGGTTTGGTTTGGTGTTTGATCACGCGGTGGTGCGGAGTCACCTAGTGCAG”, the binding signal was 20800 fluorescence intensity (a.u.).
On to “TGACTTTTTATCATATGTTTGACCGTTCGTCTTATTCAAACGGAGTCACCTAGTGCAG”, for which the binding signal is 10900 fluorescence intensity (a.u.).
The result for “AAGAAATCTCTTTGAAAAACTTGCATGCTAACTTGAGACGCGGAGTCACCTAGTGCAG” reads 44900 fluorescence intensity (a.u.).
Regarding “GGGCTGACGGGTGGGGTCCATGTTGTTTTCCTCTTAGGCACGGAGTCACCTAGTGCAG”, the binding signal is 23000 fluorescence intensity (a.u.).
On to “CCATTGTGTCATTCAGTTATTGTTACTTTCAGTTGTTCTACGGAGTCACCTAGTGCAG”, for which the binding signal is 12200 fluorescence intensity (a.u.).
As to “AACCCTAGCTCTTCACAGCTTCCATGGCTCTTCTCTCTCTCGGAGTCACCTAGTGCAG”, the binding signal is 12500 fluorescence intensity (a.u.).
Take “AGTCTTTTTTCATCACATTAACCTATTATACACACATAACCGGAGTCACCTAGTGCAG”: the binding signal is 9110 fluorescence intensity (a.u.).
Regarding “CCATCACTAGAGCCTTTTGCCTTTGCTTGCACAATTACATCGGAGTCACCTAGTGCAG”, the binding signal is 8850 fluorescence intensity (a.u.).
Take “ACCCCATTTTTTTTGAAAATTCTCGAATTTTATTTTTTTTCGGAGTCACCTAGTGCAG”: the binding signal was 8750 fluorescence intensity (a.u.).
As to “TTCCTCCGTTTTCTCCGTTCGTCTTCCTCCGCTTCCGAAGCGGAGTCACCTAGTGCAG”, the binding signal was 18000 fluorescence intensity (a.u.).

The record behind these values is paper PMC7819943, “Rice protein-binding microarrays: a tool to detect cis-acting elements near promoter regions in rice”.
